The record followed here is the supplement of paper PMC4894684.

Where a name gives a salt, the structure may show the parent alone. ± gives the standard deviation of the averaged measurements.

For the experiment, the system named is Toxoplasma gondii RH (in HFF). Put plainly: parasite growth relative to the screen mean (all compounds = 100%); higher = less inhibition of parasite growth. Particulars: 5 µM; 72 h; oxygen 21 %. The essentials:
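RH β-Gal–GFP Toxoplasma at MOI 1:5 was used to infect confluent human foreskin fibroblasts in 96-well plates within 2 h of pin-transferring compounds to 5 µM final. After 72 h at 21% O2, parasite number was determined by CPRG β-Gal assay against standard curves on the same plate. Growth is relative to the screen mean and averaged over two screens, with all compounds = 100%.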
`COc1ccc(CCN(C)CCCN2CCc3cc(OC)c(OC)cc3CC2=O)cc1OC` [Zatebradine hydrochloride] yielded a parasite growth of 103 ± 1.8%.

For `CN(Cc1ccccc1)C(=O)[C@H](Cc1ccc2ccccc2c1)NC(=O)[C@@H]1CCCN1C(=O)Nc1ccccc1[N+](=O)[O-]`, the parasite growth is 110 ± 9.9%.

Regarding `CCN(c1ccccc1)c1cc(=NC)n(C)c(C)n1`, the parasite growth is 59 ± 11%.

On to `CCCCCCCCCCCCCCCC(=O)C(F)(F)F`, for which the parasite growth was found to be 108 ± 7.6%.

For `OC[C@H]1O[C@@H](n2cnc3c(NC4CCCC4)ncnc32)[C@H](O)[C@@H]1O` [N6-Cyclopentyladenosine], the parasite growth turned out to be 77.4 ± 7.7%.

In turn, `CNCCC(Oc1ccccc1OC)c1ccccc1` (stereo not drawn) [Nisoxetine hydrochloride] showed a parasite growth of 67 ± 20%.

In turn, `C[C@H](NC(=O)c1sccc1OCc1ccc(Cl)cc1)c1ccccc1` gave a parasite growth of 38.7 ± 22%.

`COc1ccc2cccc(N3CCN(CCNC(=O)c4ccc(F)cc4)CC3)c2c1` came in with a parasite growth of 122 ± 20%.

In turn, `Cc1sc(N)c(C(=O)c2cccc(C(F)(F)F)c2)c1C` came in with a parasite growth of 141 ± 7.3%.

On to `COC(=O)C[C@](O)(CCCC(C)(C)O)C(=O)O[C@@H]1C(OC)=C[C@]23CCCN2CCc2cc4c(cc2[C@H]13)OCO4` [Homoharringtonine], for which the parasite growth is < 0%.

`CC1CCN(CCCC(=O)c2ccc(F)cc2)CC1` [Melperone hydrochloride] had a parasite growth of 126 ± 12%.

`O=C(/C=C/c1c(C(=O)O)[nH]c2cc(Cl)cc(Cl)c12)Nc1ccccc1` [Gavestinel]: the parasite growth turned out to be 114 ± 17%.

`CCN1CCCC1CNC(=O)c1cc(S(=O)(=O)CC)c(N)cc1OC` (stereo not drawn) [Amisulpride] gave a parasite growth of 115 ± 14%.

In turn, `Cn1cnc2c(NCc3ccccc3)nc(NCCO)nc21` [Olomoucine] came in with a parasite growth of 127 ± 7.9%.

On to `CCC(=O)O[C@]1(C(=O)SCF)[C@H](C)C[C@H]2[C@@H]3C[C@H](F)C4=CC(=O)C=C[C@]4(C)[C@@]3(F)[C@@H](O)C[C@@]21C` [Fluticasone propionate], for which the parasite growth is 59.2 ± 34%.

Consider `O=C(O)COCCN1CCN(C(c2ccccc2)c2ccc(Cl)cc2)CC1` (stereo not drawn) [Cetirizine dihydrochloride], for which the parasite growth amounted to 136 ± 34%.

Take `OC[C@H]1NC[C@@H](O)[C@@H](O)[C@@H]1O` [1-Deoxymannojirimycin hydrochloride]: the parasite growth turned out to be 141 ± 9.1%.

Compound `CCc1cc(Cl)c(OC)c(C(=O)NC[C@@H]2CCCN2CC)c1O` [Eticlopride hydrochloride] had a parasite growth of 106 ± 11%.

Consider `NC(C(=O)O)c1cc(O)cc(O)c1` (racemic), for which the parasite growth worked out at 142 ± 15%.

Take `O=C(NCC1CCCCN1)c1cc(OCC(F)(F)F)ccc1OCC(F)(F)F` (stereo not drawn) [Flecainide acetate]: the parasite growth stood at 130 ± 7.9%.

Take `CNc1cc(OC)c(C(=O)NC2CCN(Cc3ccccc3)C2C)cc1Cl` (stereo not drawn) [Nemonapride]: the parasite growth was 95.4 ± 2.2%.

Compound `COc1ccc(Cl)cc1NC(=O)Nc1cc(C)nc2ccccc12` showed a parasite growth of 52.7 ± 30%.

For `Clc1ccc(-c2nc3sccn3c2/C=N/OCc2ccc(Cl)c(Cl)c2)cc1`, the parasite growth came to 110 ± 8.4%.

Turning to `O=c1cc(N2CCOCC2)oc2c(-c3ccccc3)cccc12`, the parasite growth is 129 ± 26%.

As for `c1ccc(CN2CCC3(CCc4ccccc43)CC2)cc1` [L-693,403 maleate], the parasite growth was found to be 135 ± 10%.

Consider `Cc1noc(NS(=O)(=O)c2ccc(N)cc2)c1C` [Sulfisoxazole], for which the parasite growth is 108 ± 1.1%.

On to `O=c1cc(N2CCOCC2)oc2c1ccc1ccccc12`, for which the parasite growth turned out to be 89.2 ± 2.4%.

`CNCCCC12CCC(c3ccccc31)c1ccccc12` [Maprotiline hydrochloride] had a parasite growth of 54.1 ± 17%.

As to `N[C@@H](CSS(=O)(=O)O)C(=O)O` [S-Sulfo-L-cysteine sodium salt], the parasite growth was determined as 101 ± 6.6%.

Take `CCCCCCCCCCCCCCCC(=O)O[C@H](CC(=O)O)C[N+](C)(C)C` (racemic) [(±)-Palmitoylcarnitine chloride]: the parasite growth was found to be 108 ± 22%.

For the compound `Cn1cc(C2=C(c3cn(CCCSC(=N)N)c4ccccc34)C(=O)NC2=O)c2ccccc21` [Ro 31-8220 mesylate], the parasite growth is < 0%.

`Cc1ccc(/C(=C\CN2CCCC2)c2ccccn2)cc1` [trans-Triprolidine hydrochloride] yielded a parasite growth of 96.7 ± 39%.

`CCCn1c(=O)c2[nH]c(-c3ccccc3)nc2n(CCC)c1=O` [1,3-Dipropyl-8-phenylxanthine] came in with a parasite growth of 47 ± 7.9%.

With `COc1nc(C)nc(Cl)c1NC1=NCCN1` [Moxonidine hydrochloride], the parasite growth turned out to be 108 ± 27%.

The compound `CC1CCN(CC[C@H]2CCCN2S(=O)(=O)c2cccc(O)c2)CC1` gave a parasite growth of 120 ± 15%.

Compound `c1ccc(C(NCc2cccnc2)(c2ccccc2)c2ccccc2)cc1` showed a parasite growth of 48.8 ± 13%.

Turning to `Fc1ccc(-c2nc3n(c2-c2ccncc2)CCS3)cc1`, the parasite growth was < 0%.

In the case of `C[C@H](NC[C@H](O)CP(=O)(O)CC1CCCCC1)c1ccc(Cl)c(Cl)c1`, the parasite growth came to 129 ± 36%.
